# Source: PubChem BioAssay
# Rows were chosen to be rich in hits. Some 11% of all compounds tested hit in one or more screens of this group.
# PNC assembly inh: High Content Assay for Compounds that inhibit the Assembly of the Perinucleolar Compartment; PC3M PTB-GFP, PNC prevalence imaging, 16 h; hits give low values; activity change (PNC), negative = inhibition, % at 10 µM; 3.1% of 140,000 active; AID 2417, 2010;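 active = readout at or below -70, meaning at least 70% loss of cells showing the perinucleolar compartment, a nuclear body marking cancer cells; inconclusive = readout between -30 and a set limit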;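 also: plate controls were DMSO wells for no effect and camptothecin positive control wells for full effect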
#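 PC3M cells stably expressing PTB-GFP, 750–1000 cells/well, treated 16 h at 37 °C with compound (23 nl of library stock), in duplicate. After paraformaldehyde fixation and Hoechst stain, imaged at 20x; PNC prevalence scored by image analysis.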
# CBFb-RUNX1 inh: qHTS Assay for Compounds Blocking the Interaction Between CBF-beta and RUNX1 for the Treatment of Acute Myeloid Leukemia; AID 1477, 2009; AlphaScreen CBFb-His/RUNX1-biotin binding, biochemical; Runt-related transcription factor 1 (Homo sapiens) + Core-binding factor subunit beta …; Potency, µM (titrated, usually from 59.8 µM), without a hit: top-dose activity, negative = inhibition, actives largely listed as inhibitors; 230,000 tested, under 10 active; also: % of control where 0% means no effect
#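 Proteins preincubated together for 20 min at RT before compound addition; 15 min later, nickel and streptavidin beads were added and left 90 min prior to AlphaScreen measurement.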
# HPGD block: qHTS Assay for Inhibitors of HPGD (15-Hydroxyprostaglandin Dehydrogenase); 4.3% of 150,000 active; Potency, µM, for the others: top-dose activity change, negative = inhibition, hits mostly inhibitors; purified HPGD, NADH fluorescence kinetic, PGE2 substrate; 15-hydroxyprostaglandin dehydrogenase [NAD(+)] (Homo sapiens), P15428; active = well fitted inhibition curve with a large enough effect, not every such curve was filed as active; inconclusive = small, poorly fitted or top-dose-only effect, or another doubt; inactive = no such curve, though single readings can be large or run the other way; also: potency is read from the fitted curve at half-maximal effect; % is scaled to controls: 0 for no effect and ±100 for the full control effect
# Target sequence (P15428 whole entry, looked up): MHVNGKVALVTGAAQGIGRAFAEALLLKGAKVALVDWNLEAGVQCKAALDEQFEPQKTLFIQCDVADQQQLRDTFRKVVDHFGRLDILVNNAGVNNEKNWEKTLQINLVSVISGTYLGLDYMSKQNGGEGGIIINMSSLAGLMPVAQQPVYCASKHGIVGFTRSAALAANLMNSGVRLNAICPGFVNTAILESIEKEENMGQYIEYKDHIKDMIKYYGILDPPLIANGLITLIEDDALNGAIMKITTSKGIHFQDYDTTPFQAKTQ
#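 20 nM HPGD preincubated 15 min at room temperature with compound in 50 mM Tris-HCl pH 8, 0.01% Tween 20. Started with 1 mM NAD+ and 30 uM prostaglandin E2; NADH fluorescence (360/450 nm) read 5 times over 30-s intervals, last minus first.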
# HTT ATP protect: qHTS Multiplex Assay to Identify Dual Action Probes in a Cell Model of Huntington: Cytoprotection (ATP) | PC12 HTT-Q103 induced, cytoprotection, ATP luminescence, 40 h | Potency, µM (top dose mostly 56.4 µM), inactives show cytoprotection (ATP increase), most hits filed as activators | 0.14% of 230,000 active | AID 1471, 2008; also: potency is read from the fitted curve at half-maximal effect; % of control where 0% means no effect; nearly all actives have a fitted effect of over 45% in size
#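 ATP quantification (ATPlite) reports survival of PC12 cells in which tebufenozide, 100 nM final, switches on Htt exon 1 with 103 glutamines linked to GFP; compounds are titrated.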
# ALDH1A1 inh: qHTS Assay for Inhibitors of Aldehyde Dehydrogenase 1 (ALDH1A1) | Aldehyde dehydrogenase 1A1 (Homo sapiens), P00352 | Purified ALDH1A1, NADH fluorescence, propionaldehyde substrate | Potency, µM (top dose mostly 75.3 µM), for inactives: at the top dose activity, negative = inhibition, most hits filed as inhibitors | 7.3% of 220,000 active; active = well fitted inhibition curve with a large enough effect, not every such curve was filed as active; inconclusive = small, poorly fitted or top-dose-only effect, or another doubt; inactive = no such curve, though single readings can be large or run the other way;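 also: potency is read from the fitted curve at half-maximal effect; plate controls were no enzyme wells and a reference inhibitor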
# Target sequence (P00352 whole entry, looked up): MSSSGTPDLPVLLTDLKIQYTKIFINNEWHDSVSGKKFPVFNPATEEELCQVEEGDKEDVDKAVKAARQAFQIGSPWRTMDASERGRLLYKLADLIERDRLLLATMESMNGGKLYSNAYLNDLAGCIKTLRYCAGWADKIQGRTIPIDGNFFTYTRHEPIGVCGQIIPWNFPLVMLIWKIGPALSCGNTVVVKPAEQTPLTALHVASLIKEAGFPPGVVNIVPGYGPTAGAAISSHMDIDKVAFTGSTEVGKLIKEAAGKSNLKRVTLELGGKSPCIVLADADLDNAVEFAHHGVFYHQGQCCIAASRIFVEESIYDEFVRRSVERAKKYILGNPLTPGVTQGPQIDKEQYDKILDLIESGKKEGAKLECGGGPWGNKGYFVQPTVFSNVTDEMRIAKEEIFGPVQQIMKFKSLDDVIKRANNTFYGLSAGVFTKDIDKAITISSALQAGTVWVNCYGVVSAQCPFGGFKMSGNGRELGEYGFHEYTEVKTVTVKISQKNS
# HttQ103 aggreg: qHTS Multiplex Assay to Identify Dual Action Probes in a Cell Model of Huntington: Aggregate Formation (GFP) | AID 1688, 2009 | 1.1% of 220,000 active | Potency, µM (doses to about 46.1 µM), for the others: top-dose activity change, negative = inhibition, usual class: inhibitors | PC12 HttQ103-GFP aggregates, Acumen cytometry, 40 h; also: potency is read from the fitted curve at half-maximal effect; % is scaled to controls: 0 for no effect and ±100 for the full control effect; nearly all actives have a fitted effect of over 60% in size
#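 PC12 cells stably carrying ecdysone-inducible HTT exon 1 Q103–GFP were induced with tebufenozide (100 nM final) and treated with library compounds in titration. GFP aggregates in lysates were counted by laser scanning cytometry.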
# Active calls of the source: *; ? = inconclusive; / = no result shown; [ ] = dose if it differs, or a comment. Unless noted, calls follow the shape of the dose curve; as a rule, active = well fitted curve in the direction sought with a large enough effect; inconclusive = small, poorly fitted or top-dose-only effect, or another doubt; inactive = no such curve, though single readings can be large; an effect the other way counts as inactive or inconclusive.
SMILES,PNC assembly inh,CBFb-RUNX1 inh,HPGD block,HTT ATP protect,ALDH1A1 inh,HttQ103 aggreg
Cc1ccc(OC(=O)COc2ccccc2)c(-n2nc3ccccc3n2)c1,28,?,?,3%,?,12%[9.22 µM]
O=C1C=C(c2ccccc2)C(=O)N1Nc1ccccc1,-9,0%,?,-90%,22µM*,-93%
Fc1ccc2nc(Nc3nc4cc5c(cc4s3)OCO5)sc2c1,?,-12%,?,-2%[10 µM],?,-3%
CCCN1C(=O)C(Cc2nc3ccccc3c(=O)n2-c2ccccc2)c2ccccc21 (stereo not drawn),42,-6%,-2%,-11%[10 µM],8.9µM*,-13%
O=C(O)/C=C\C(=O)Nc1ccc(N2CCN(c3ccc(Cl)cc3)CC2)cc1,/,-13%,/,-7%[10 µM],11µM*,-8%[9.22 µM]
CCCC(C)c1nnc(NC(=O)C2CCCO2)s1 (stereo not drawn),-8,13%,11µM*,3%,3.5µM*,-14%
FC(F)(F)c1ccccc1-n1c(CN2CCCCC2)n[nH]c1=S,/,1%,/,0%[10 µM],/,2%[9.22 µM]
O=C(CSc1nnc(-c2ccccc2Br)o1)N1CCN(C(=O)c2ccco2)CC1,-1,-11%,28µM*,3%[10 µM],8.9µM*,2%
CCOC(=O)c1cccc2c1-c1ccccc1/C2=N/O,?,1%,-12%,19%,9%,-5%
COc1ccccc1C(=O)O/N=C(\N)c1ccccc1Cl,-2,-5%,28µM*,11%[10 µM],-3%,17%
COc1cccc2cc(C(=O)NCC3CCCO3)c(=O)oc12 (stereo not drawn),?,1%,-25%,-4%[0.074 µM],?,-8%
NCCNS(=O)(=O)c1cccc2cnccc12,/,-4%,2%,-2%,-6%,/
CCN(CC)S(=O)(=O)c1ccc2[nH]cc(C(=O)NCCC3=CCCCC3)c(=O)c2c1,2,3%,?,-80%,?,10µM*
COc1ccc(NC(=S)NCCc2c(C)[nH]c3ccc(OC)cc23)cc1,/,-19%,/,18%,5%,?
Nc1ccc(C(=O)N2CCCC2)cc1CS(=O)(=O)c1ccc(Cl)cc1,/,10%,/,25%,-3%,-12%
N#Cc1c(-n2cccc2/C=N/O)sc2c1CCCC2,?,-15%,-19%,7%,1%,-16%
CCOc1ccc(N2C(=O)CC(N3CCN(C(=O)CN4CCCC4)CC3)C2=O)cc1 (stereo not drawn),-114*,2%,-7%,7%,16µM*,4%[9.22 µM]
CN(C)/C=C/c1onc(-c2ccccc2Cl)c1C#N,/,14%,/,-41%,6.3µM*,25%
C/C(N=NC(=[SH+])SCc1ccccc1)=C1\C=CC=CN1.[Cl][Cu],/,/,3.5µM*,/,2.5µM*,/
Cc1ccc2nc(Cl)c3nnnn3c2c1,/,?,/,-98%[10 µM],28µM*,3.5µM*
C[C@@H](CNC(N)=O)NC(N)=O,/,/,-17%,-3%[10 µM],4%[13.5 µM],/
CC1CC(=O)C2=C(C1)Nc1ncnn1C2c1ccccc1 (stereo not drawn),-1,-5%,-25%,21%,18µM*,11%
NC(=O)C1CCN(Cc2nc3cc(C(F)(F)F)ccc3c(=O)[nH]2)CC1,/,6%,/,0%[10 µM],/,-2%[9.22 µM]
Cc1cccc(C)c1NC(=O)CN(CC(=O)O)CC(=O)O,/,/,/,?,/,0%
Cc1sc2nc(COC(=O)c3ccc(N4CCCC4)c([N+](=O)[O-])c3)[nH]c(=O)c2c1C,0,-16%,-13%,-6%[1.9 µM],18µM*,20%
SMILES,PNC assembly inh,CBFb-RUNX1 inh,HPGD block,HTT ATP protect,ALDH1A1 inh,HttQ103 aggreg
O=C(CN(C1CCCCC1)C1CCCCC1)N1CCc2ccccc2C1,-10,-4%,2%,11%,-23%,-26%
CCCCCCCCCC(=O)OCC(CO)OC(=O)CCCCCCCCC (stereo not drawn),/,21%,0%,-8%,1%,/
Cc1nc(N2CCOCC2)c2nc(-c3ccccc3)n(C(C)CN(C)C)c2n1 (stereo not drawn),/,15%,?,-37%,?,/
O=C(c1cc2ccccc2o1)c1nc2c(n1O)CCCCC2,?,-7%,14µM*,-91%[0.074 µM],-1%,-24%
O=C(NCc1cccc(F)c1)C1CCN(C(=O)c2sccc2-n2cccc2)CC1,/,-2%,/,-13%,5µM*,-9%
COc1ccc(-c2nc3ccccc3s2)cc1O,-90*,6%,?,-142%[0.074 µM],?,4%
COc1cc([C@@H]2CC(=O)c3c(O)cc(O)cc3O2)ccc1O,/,17%,/,/,/,/
COc1cc(/C=C(/C#N)c2nc3ccccc3[nH]2)ccc1OCC(=O)Nc1ccccc1C,47,-2%,-22%,-18%,2%,7%
CCOC(=O)[C@@H](N)CS,/,/,/,25%,/,10%
CC(C)(C)OC(=O)N1CCC(C(=O)N2CCCCCC2)CC1,?,2%,14µM*,-2%[10 µM],13%,18%
O=C(NC(O)C(=O)c1ccccc1)c1cccs1 (stereo not drawn),-3,-2%,-8%,-11%,?,0%
Cc1c(=O)n(OCc2ccccc2)c2ccccc2[n+]1[O-],5,-8%,-12%,-5%[10 µM],?,-8%
COc1ccc(C(OCCN2CCC[C@H](C(=O)O)C2)(c2ccc(OC)cc2)c2ccc(OC)cc2)cc1,/,6%,/,/,/,/
CC(=O)N1CCN(c2ccc(NC(=O)/C=C/c3ccccc3)cc2)CC1,/,-4%,/,-31%,-6%,0%
CCOC(=O)c1[nH]c(C)c(C(=O)NC2CCCCCC2)c1C,9,2%,-2%,26%[10 µM],-3%,6%
COc1cccc(-n2nnnc2SCC(=O)Nc2nc3c(s2)CCCC3)c1,?,-4%,25µM*,27%[10 µM],?,-10%
O=C(O)[C@@H]1Cc2c([nH]c3ccccc23)[C@@H](CCCCO)N1,/,/,-11%,4%[10 µM],1%[13.5 µM],/
COc1ccc2c(c1)C(=O)[C@H](OC(=O)NCc1ccc3c(c1)OCO3)[C@@H](c1ccc(OC)c(Br)c1)O2,/,-10%,-4%,-37%,6%,/
CC(C)(C)Cc1nnc(NS(=O)(=O)c2ccccc2)s1,/,5%,/,-11%[10 µM],?,-3%[9.22 µM]
COc1ccc(C(=O)N2CC3(CC(c4ccc(Cl)cc4)=NO3)C[C@H]2C(=O)NCC(N)=O)cc1 (stereo partly drawn),30,0%,-2%,-19%,8%,29%
